Bioassay records deposited in PubChem BioAssay by National Center for Advancing Translational Sciences (NCATS).
Sm TGR inh: qHTS Assay for the Inhibitors of Schistosoma Mansoni Peroxiredoxins; Schistosoma mansoni thioredoxin glutathione reductase (TGR), Q962Y6; purified TGR, DTNB reduction, TNB absorbance 405 nm; Potency, µM (titrated, usually from 114 µM), actives largely listed as inhibitors; 360,000 tested, 3% active; AID 485364, 2010; note: nearly all actives have a fitted effect of over 60% in size
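Kinetic colorimetric format: TGR-catalysed, NADPH-driven DTNB reduction monitored via TNB absorbance. Enzyme dispensed at 20 nM; compound exposure 15 min at room temperature before reaction start.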
AmpC inh detg: qHTS Inhibitors of AmpC Beta-Lactamase (assay with detergent). AmpC hydrolysis of nitrocefin, absorbance 480 nm, 0.01% Triton. P00811. 370,000 tested, 0.041% active. AID 485294, 2010. Potency, µM (titrated, usually from 114 µM), usual class: inhibitors; note: nearly all actives have a fitted effect of over 25% in size
Target sequence (P00811 whole entry, looked up): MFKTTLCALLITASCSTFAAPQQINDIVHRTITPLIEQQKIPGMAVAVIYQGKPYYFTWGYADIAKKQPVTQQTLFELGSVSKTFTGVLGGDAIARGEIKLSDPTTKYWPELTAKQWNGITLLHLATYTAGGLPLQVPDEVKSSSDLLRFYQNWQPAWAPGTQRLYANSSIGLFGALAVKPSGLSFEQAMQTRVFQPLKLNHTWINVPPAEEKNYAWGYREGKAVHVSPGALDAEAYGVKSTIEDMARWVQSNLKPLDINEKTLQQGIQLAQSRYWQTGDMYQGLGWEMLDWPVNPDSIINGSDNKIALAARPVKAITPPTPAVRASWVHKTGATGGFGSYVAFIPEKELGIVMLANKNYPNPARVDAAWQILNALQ
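20 mM phosphate pH 7.0 + 0.01% (detergent screen) or 0.0001% Triton X-100; 5.3 nM AmpC reagent; cpd preinc 15 min RT; nitrocefin (800 uM stock) to start; A480 q20 s × 4 min; Activity was normalised to no-enzyme and no-compound control wells.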
AmpC no deterg: qHTS Inhibitors of AmpC Beta-Lactamase (assay without detergent); AmpC nitrocefin hydrolysis, absorbance 480 nm, 0.0001% Triton; AID 485341, 2010; P00811; Potency, µM (titrated, usually from 57.1 µM), most hits filed as inhibitors; 330,000 tested, 0.52% active; note: nearly all actives have a fitted effect of over 20% in size
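AmpC (5.3 nM in the dispensed reagent) in 20 mM phosphate pH 7.0 with 0.01% (detergent screen) or 0.0001% Triton X-100 was preincubated with compounds for 15 min at room temperature. Nitrocefin was then added from an 800 uM solution, and hydrolysis was followed at 480 nm.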
Large screens that a line does not name were inactive. Rows were chosen to be rich in hits. Some 3.3% of all compounds tested hit in one or more screens of this group. Calls come from the whole dose curve; as a rule, active = well fitted curve in the direction sought with a large enough effect; inconclusive = small, poorly fitted or top-dose-only effect, or another doubt; inactive = no such curve, though single readings can be large; an effect the other way counts as inactive or inconclusive.

COc1cc(C2NC(=S)NC(C)=C2C(=O)c2ccccc2)ccc1O (stereo not drawn)	AmpC no deterg 14µM
COc1ccc(-n2c(=O)cc(N3CCCCCC3)[nH]c2=O)cc1	none
Cc1ccc(NC(=O)CCl)cc1S(=O)(=O)N1CCCCCC1	Sm TGR inh 7.94µM, AmpC inh detg inconclusive
COc1cc(C2NC(=O)N(C)C3=C2C(=O)N(c2ccccc2)C3)ccc1O (stereo not drawn)	Sm TGR inh inconclusive (no result: AmpC no deterg)
COc1ccc(C2=Nc3ccccc3N(CC(=O)Nc3cccc(C(C)=O)c3)C(=O)C2)cc1	none (no result: AmpC no deterg)
CCOc1ccc(C(=O)CCC(=O)N(CC)CC(=O)NCc2cccs2)cc1	none
COCCCNC1=C(Cl)C(=O)c2ccccc2C1=O	none
CN(C)c1oc(-c2ccc(OCc3ccccc3)cc2)nc1C#N	Sm TGR inh 100µM, AmpC inh detg inconclusive
COc1cc(/C=C2\N=C3CCCCCN3C2=O)ccc1O	Sm TGR inh 56µM
Cc1cccc(N2CCN(C(=O)CCNS(=O)(=O)c3cccs3)CC2C)c1 (stereo not drawn)	none
CCOc1ccc(NS(=O)(=O)c2c(C)nc3sc(C)c(C)n3c2=O)cc1	none (no result: AmpC no deterg)
O=C1CC(N2CCN(c3ccccc3)CC2)C(=O)N1c1ccc(Cl)cc1 (stereo not drawn)	Sm TGR inh inconclusive, AmpC inh detg inconclusive
Cc1cc(Nc2c(C)n(C)n(-c3ccccc3)c2=O)n2c(nc3cc(F)c(F)cc32)c1C#N	Sm TGR inh 8.9µM
Cc1oc(-c2cccs2)nc1CS(=O)CC(=O)NCc1ccc2c(c1)OCO2 (stereo not drawn)	Sm TGR inh 40µM
COc1ccccc1NC(=O)/C(C#N)=C/C=C/c1ccco1	none
Cc1ccc(-n2nc(C)c3c2OC(N)=C(C#N)C3c2ccco2)cc1 (stereo not drawn)	Sm TGR inh 40µM
CC(Oc1ccc(-c2ccccc2)c(F)c1)c1ccn(S(=O)(=O)c2ccc(F)cc2)n1 (stereo not drawn)	none
C#CCOCCOCCOCCNc1nc(N2CCN(C(=O)Cn3cc(CCCCN)nn3)CC2)nc(N2CCN(C(=O)[C@H](CCCCN)n3cc(CCCC)nn3)CC2)n1	none
COc1ccc(N2CCN(S(=O)(=O)c3ccc(C4CCCCC4)cc3)CC2)cc1	none (no result: AmpC no deterg)
O=C(Nc1cccc(-c2nc3ccccc3o2)c1)c1cc([N+](=O)[O-])ccc1N1CCOCC1	none (no result: AmpC no deterg)
Cc1ccc(CNc2ccc3c(c2)OCO3)c(C)c1	Sm TGR inh 40µM (no result: AmpC no deterg)
Cc1cccc(N2CCN(C(=O)c3ccc4c(c3)NC(=O)C(CSCc3cccc(F)c3)N4)CC2C)c1 (stereo not drawn)	none
CCCn1c2ccccc2c2cnn(CC(=O)Nc3ccccc3OC)c(=O)c21	none (no result: AmpC no deterg)
CCCOc1ccc(C2C(C(=O)c3ccco3)=C(O)C(=O)N2CCN2CCOCC2)cc1OC (stereo not drawn)	Sm TGR inh 40µM
O=C(NCc1ccc(Cl)cc1)C(=O)c1c[nH]c2ccccc12	AmpC inh detg inconclusive
COc1ccc(N2C(=O)CC(N3CCN(c4cccc(Cl)c4)CC3)C2=O)cc1 (stereo not drawn)	none
O=C(NCCCN1CCCC1=O)C1CCN(S(=O)(=O)c2cc(C(F)(F)F)ccc2Cl)CC1	none
Cc1noc(-c2ccc(NCc3ccccc3)c([N+](=O)[O-])c2)n1	none (no result: AmpC no deterg)
C#CCOCCOCCOCCNc1nc(N2CCN(C(=O)[C@H]([C@@H](C)CC)n3cc([C@@H](N)CC(C)C)nn3)CC2)nc(N2CCN(C(=O)[C@H](Cc3ccc(O)cc3)n3cc([C@@H](N)CC(C)C)nn3)CC2)n1	none
CCOc1ccccc1CNC(=O)c1ccc2c(c1)sc1nc(-c3cccc(OC)c3)cn12	none (no result: AmpC no deterg)
Cc1oc(-c2ccccc2Cl)nc1CS(=O)CC(=O)NCc1ccc(Cl)cc1 (stereo not drawn)	none
CCCCCCCNC(=O)C1(CC2CC(c3ccccc3)=NO2)CCNCC1 (stereo not drawn)	Sm TGR inh inconclusive
Cc1ccc(S(=O)(=O)Nc2ccc(Br)cc2C(NCC(=O)O)c2ccccc2)cc1 (stereo not drawn)	none
Cc1cccc(NC(=O)C2CCN(c3nnc(-n4c(C)ccc4C)s3)CC2)c1C	Sm TGR inh inconclusive (no result: AmpC no deterg)
O=C(c1ccco1)N1CCN(c2ncnc3c2[nH]c2ccc(Cl)cc23)CC1	Sm TGR inh 50µM
Cc1cc(C)cc(-n2c(SCC(=O)Nc3cccc(F)c3)nc3c([nH]c4ccccc43)c2=O)c1	none (no result: AmpC no deterg)
O=S(=O)(CCOc1ccccc1)c1nc2ccccc2[nH]1	Sm TGR inh 13µM
COc1cccc(CN2C(=O)c3ccccc3Sc3ccc(C(=O)OCc4ccco4)cc32)c1	none (no result: AmpC no deterg)
COc1ccc(C(=O)NCCS(=O)(=O)NCc2ccc(C)cc2)cc1	none
CC1=Nc2cc(C(=O)NCCc3ccc(Cl)cc3)ccc2Sc2ccc(C)cc21	none (no result: AmpC no deterg)
CC1(C)Cc2nc3sc4c(SCC(=O)NCc5ccco5)ncnc4c3cc2CO1	Sm TGR inh 12.6µM, AmpC inh detg inconclusive
CCOc1ccccc1NC(=O)c1ccc2c(c1)CCN2S(C)(=O)=O	none (no result: AmpC no deterg)
CC(C)(C)OC(=O)N1CCC(CC2CC(c3cccc(Br)c3)=NO2)(C(=O)NCC2CCCCC2)CC1 (stereo not drawn)	none
Cn1nnc2cc(C(=O)NCc3ccco3)ccc21	Sm TGR inh 40µM (no result: AmpC no deterg)
COc1ccccc1-c1c(C)nn2c(C)cc(C)nc12	AmpC inh detg inconclusive, AmpC no deterg 10µM
Cc1ccc(Cl)cc1N1CCN(C(c2ccc(F)cc2)c2nnc(-c3ccccc3)o2)CC1 (stereo not drawn)	none (no result: AmpC no deterg)
CCN1/C(=C/C=C/c2oc3ccc(-c4ccccc4)cc3[n+]2CC)Oc2ccc(-c3ccccc3)cc21	Sm TGR inh 39.8µM
CCN1CCN(C(=O)c2cc3c(=O)n(C)c4ccccc4c3n2C)CC1	Sm TGR inh inconclusive, AmpC inh detg inconclusive, AmpC no deterg 11µM
O=C(CCN1CCN(c2ccccc2)CC1)N/N=C/c1ccc([N+](=O)[O-])o1	Sm TGR inh 32µM
Cc1ccc(NC(=O)CCc2nnc3n(CC(C)C)c(=O)c4ccccc4n23)cc1C	none (no result: AmpC no deterg)
CCOCC(O)CSCc1ccc(Cl)cc1 (stereo not drawn)	Sm TGR inh 10µM (no result: AmpC no deterg)
COc1ccc(/C=C2\CC/C(=C\c3ccc(OC)c(OC)c3)C2=O)cc1OC	none
COC(=O)c1ccc2nc(C)cc(Nc3cccc(Cl)c3C)c2c1	none (no result: AmpC no deterg)
COc1ccc(C(=O)O)cc1NC(=S)NC(=O)c1ccc(-c2ccc(Cl)cc2)o1	Sm TGR inh 28µM
O=Cc1ccc(OCCOc2ccc([N+](=O)[O-])cc2)cc1	none
OCCCc1nc2n(n1)C(c1ccccc1)C=C(c1ccccc1)N2 (stereo not drawn)	Sm TGR inh 25µM, AmpC inh detg inconclusive
Cc1cccc(NC(=O)/C(C#N)=C/c2cn(CC(=O)NCc3ccco3)c3ccccc23)c1	AmpC no deterg 14µM
O=[N+]([O-])c1ccc(N2CCN(S(=O)(=O)c3ccccc3)CC2)cc1	AmpC no deterg inconclusive
COCCn1c(SCC(=O)c2ccc(F)cc2)nc2cc(C(=O)NC3CCCC3)ccc2c1=O	none (no result: AmpC no deterg)
CCc1nn2c(=O)cc(COC(=O)c3ccccc3NC(=O)c3ccc(C(C)(C)C)cc3)nc2s1	none (no result: AmpC no deterg)
O=C(c1cccs1)N1CCCc2cc(NS(=O)(=O)c3ccc(Br)cc3)ccc21	none (no result: AmpC no deterg)
O=c1cc(CN2CCN(CCO)CC2)c2cc3c(cc2o1)CCC3	none
CC[C@@H]1C=C(C)C[C@H](C)C[C@H](OC)[C@H]2O[C@@](O)(C(=O)C(=O)N3CCCC[C@H]3C(=O)O[C@H](/C(C)=C/[C@@H]3CC[C@@H](O)[C@H](OC)C3)[C@H](C)[C@@H](O)CC1=O)[C@H](C)C[C@@H]2OC	AmpC inh detg inconclusive
COc1ccccc1CCNC(=O)CCCn1c(=O)c2cccn2c2cccnc21	none (no result: AmpC no deterg)
COc1ccc(/C=N\Nc2ccc([N+](=O)[O-])cc2[N+](=O)[O-])c(C(=O)O)c1OC	Sm TGR inh 8.9µM
